Assay results published in PubChem BioAssay AID602248 (The Scripps Research Institute Molecular Screening Center, 2012).
About 1,700 (0.47%) of roughly 360,000 compounds were called active. Shown is part of a subset that was picked to be rich in actives. Values without a mark were called inactive. Cut-off read from the data, not from the text of the source: active = activation above about 15%; inactive = the rest.

Assay: counter-screen for M1 agonists: effect in parental CHO-K1 cells (AID 602248);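 note: untransfected CHO-K1 host cells lacking M1 receptor as counterscreen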
Details: Fluo-8 calcium fluorescence, at 3 µM, hits give high values, scaled to maximal ATP response, vehicle zero

Structure (SMILES) | activation
C=C(C)CSc1nnc(-c2ccc(C)cc2)n1N | 0.17%
c1ccc2c(c1)nnn2-c1ccncc1 | 0.33%
Cn1c2c(c(=O)n(C)c1=O)C(c1cccc([N+](=O)[O-])c1)Nc1ccccc1O2 (centres undefined) | 0.17%
CCN(CC)c1ccc2oc(=O)c(C)nc2c1 | 28.8% (active)
CS(=O)(=O)N(CC(=O)Nc1ccc(F)cc1F)c1cccc([N+](=O)[O-])c1 | 0.11%
Fc1ccccc1CNC(=S)Nc1ccc(Cl)cc1 | 11.3%
O=C(NCc1ccc2c(c1)OCO2)C(=O)NCC1OCCN1S(=O)(=O)c1ccc(F)cc1 (centres undefined) | 1.05%
COc1ccc(Nc2ncnc3sc(-c4ccccc4)cc23)c(OC)c1 | 17.4% (active)
COC(=O)c1c(C)c(C)nc(N)c1C#N | 0.12%
N#CC1(NC(=O)COC(=O)CCN=C2NS(=O)(=O)c3ccccc32)CCCCC1 | 1.21%
CCC(C(=O)Nc1ncccn1)(C(F)(F)F)C(F)(F)F | 0.01%
CC(C)C(=O)Nc1ccc2c3c(cccc13)CC2 | -0.06%
OC(CNCCc1ccc(Cl)cc1Cl)COc1ccccc1 (centres undefined) | 16.2% (active)
CCNC(=O)N1CCN(S(=O)(=O)c2ccc3c(c2)OCCCO3)CC1 | 1.28%
COc1ccc(Cl)cc1S(=O)(=O)N1CCC(O)(c2ccc(Cl)cc2)CC1 | 0.66%
COc1c(N2CCN(C(=S)Nc3ccccc3F)C(C)C2)c(F)cc2c(=O)c(C(=O)O)cn(C3CC3)c12 (centres undefined) | 0.37%
CN1C(=O)c2cccc3c(N)ccc(c23)C1=O | 28.8% (active)
CC(=O)c1c(C)[nH]c(C(=O)COC(=O)CCOc2ccc(C)cc2)c1C | 7.01%
COc1ccc(-c2[nH]ncc2CN(C)Cc2c(C)n[nH]c2C)c(OC)c1 | 1.07%
Cc1ccc(/C=C(\C#N)C(=O)Nc2cccc3ncccc23)o1 | 2.57%
Cc1cc(OCC(=O)Nc2c(C)n(C)n(-c3ccccc3)c2=O)ccc1[N+](=O)[O-] | 0.08%
CN(C(=O)CC1C(=O)NCCN1Cc1ccc2ccccc2c1)C1CCOCC1 (centres undefined) | 0.91%
CCCc1ccc(OCC(=O)NNC(=S)NC(=O)c2ccco2)cc1 | 7.19%
Cc1ccc(Cn2c(C)c(C(=O)NCc3ccccc3C(F)(F)F)sc2=O)cc1 | 0.82%

Structure (SMILES) | activation
Cc1ccc2c(=O)oc(N(C)C)nc2c1 | -0.31%
CC(=O)Oc1ccc(-c2cccc(C(=O)N3CCCCC3)c2)cc1 | 2.44%
CN(C)c1ccc(/C=N/NC(=O)c2ccc(Cn3cc(Br)cn3)o2)cc1 | 0.99%
Cc1cccc(C)c1NC(=S)N(Cc1cccnc1)Cc1ccccc1Cl | 19.6% (active)
CCOc1ccc(C(=O)NC2CCN(S(=O)(=O)CC)CC2)cc1 | 0.96%
O=C(O)c1cc2c(cc1NC(=O)c1c(F)cccc1Cl)OCCCO2 | 0.67%
COc1cccc(-c2ccc(C#N)c(SCC(=O)NCCc3ccc(Cl)cc3)n2)c1 | -0.1%
O=C(Nc1ccccc1)c1ccc2nsnc2c1 | -0.09%
O=C(Nc1ccc2ccccc2c1)Nc1ccc2snnc2c1 | 14%
CC1(c2ccc(Cl)cc2)NC(=O)N(CC(=O)c2ccc3c(c2)OCO3)C1=O (centres undefined) | 16.4% (active)
O=C(NCCCN1CCCC1=O)c1cccc(S(=O)(=O)NCc2ccccc2)c1 | 0.5%
CCCCC(=O)NCc1ccc(F)cc1 | -0.33%
Cc1cc(=O)n2nc(N3CCCC(C(=O)NCc4ccc(Cl)cc4)C3)sc2n1 (centres undefined) | 0.13%
Clc1ccc(CSc2nnc([C@@H]3CCCN3)o2)cc1 | 0.78%
O=C(c1ccc(=O)oc1)N1CCC(C(O)(c2ccccc2)c2ccccc2)CC1 | 0.08%
CCCCN1C(=O)C(=O)N(CC(=O)Nc2cccc(C(C)=O)c2)C1=O | -0.29%
Cc1ccccc1NC(=S)NC(=O)Cc1ccc(Cl)cc1 | 21.2% (active)
CCOc1ccccc1NC(=S)NC(=O)CCc1ccccc1 | -0.34%
COc1ccc2c(c1)CCC/C2=N\OC(=O)c1ccccc1F | 1.78%
Cc1ccc(-c2nn(-c3ccccc3)cc2C(=O)NCCCN2CCCC2=O)cc1 | 0.65%
Cc1nn(CC2CC2)c(=O)n1N(C)c1ncc(C(F)(F)F)cc1Cl | 1.05%
Cc1ccc(S(=O)(=O)NC(C)C(=O)Nc2ccccc2C(=O)N2CCCC2)cc1 (centres undefined) | -0.4%
CCC(=O)c1cc(F)ccc1OCC(=O)Nc1ccc2c(c1)OCCO2 | 0.59%
COc1ccc(S(=O)(=O)N2CCOCC2)c(C)c1C | 0.55%

Structure (SMILES) | activation
CCOc1ccc(OCC)c(NC(=O)C2CCN(S(=O)(=O)c3c(C)noc3C)CC2)c1 | -0.25%
CC(C(=O)N1CCc2ccccc21)N(C)CC(=O)Nc1ccc(F)cc1 (centres undefined) | 1.77%
COc1ccc(C(=O)NC(=S)NNC(=O)CCc2ccccc2)cc1 | 21.1% (active)
COc1cccc(N2CCN(C(=O)C3CCCN(S(=O)(=O)c4cnc[nH]4)C3)CC2)c1 (centres undefined) | 0.46%
COCCN1C(=O)C(=O)/C(=C(/O)c2ccc(S(=O)(=O)N3CCOCC3)cc2)C1c1ccc(OC)c(OC)c1 (centres undefined) | 1.09%
CSc1c(SCc2ccccc2)cnn(Cc2ccccc2)c1=O | 18.2% (active)
COc1cc(/C=C/C(=O)O)cc(S(=O)(=O)Nc2ccccc2C(=O)NCCc2ccccc2)c1OC | -0.11%
c1ccc2c(c1)OCC(CNc1ncnc3nc[nH]c13)O2 (centres undefined) | 109% (active)
Cc1ccc(C)c(CN2CCC(CNC(=O)Nc3ccc(C)c(F)c3)CC2)c1 | 2.18%
NC(=O)c1ccsc1NC(=O)COC(=O)COc1ccc(C=O)cc1 | 16.2% (active)
O=C(Nc1nnc(C2CC2)s1)c1ccccn1 | 0.38%
O=C(NNC(=S)NC(=O)c1cn(-c2ccccc2)nc1-c1ccccc1)c1ccncc1 | 29.6% (active)
CC(=O)c1ccc(NC(=S)NC(=O)CC(C)C)cc1 | 16.1% (active)
CCOC(=O)c1ccc(N=C2SC(C(=O)NC)CC(=O)N2CCc2ccccc2)cc1 (centres undefined) | 0.37%
OCC1(Cc2ccccc2C(F)(F)F)CCN(Cc2ccncc2)CC1 | 1.74%
COc1cc(OC)c(N2CC(C(=O)Nc3cc(Cl)ccc3N3CCOCC3)CC2=O)cc1Cl (centres undefined) | 4.62%
COc1cc(NC(=O)c2ccc(CNc3c(N4CCCC4)c(=O)c3=O)cc2)cc(OC)c1OC | 0.42%
Cn1c(Nc2ccc(F)cc2)nc2cc(-c3ccsc3)sc2c1=O | 1.38%
COc1ccc(CN2C(=O)C(CC(=O)NC3CCCCC3)CC(C(=O)N3CCOCC3)=C2C)cc1 (centres undefined) | 0.65%
Cc1ccc(C)c2c1cc(C)c1nnc(SCC(=O)Nc3cccc(C(=O)O)c3)n12 | 1.47%
COc1ccc(NC(=O)c2sc(N3CCOCC3)nc2-c2ccccc2)c(OC)c1 | 1.26%
COc1ccc(NC2CCCN(C(=O)c3ccncc3)C2)cc1 (centres undefined) | 0.4%
CC(=O)N1CCN(c2ccc(NCc3ccc(C(C)C)cc3)cc2)CC1 | -0.13%
COc1cc(C(=O)NCc2ccc3c(c2)cc(C)n3C)cc(OC)c1OC | -0.48%

Structure (SMILES) | activation
CC(Oc1ccc2ccccc2c1)C(=O)NNC(=S)NC(=O)c1ccco1 (centres undefined) | 33.6% (active)
COc1cccc(CNCCc2c[nH]c3ccccc23)c1OCc1ccccc1F | 23.3% (active)
CCOC(=O)C1(Cc2cccc(OC)c2)CCN(C(C)CC(C)(C)O)CC1 (centres undefined) | 13.4%
CC(NC(=O)c1cccc2ccccc12)c1ccc2c(c1)CCCC2 (centres undefined) | -0.03%
O=C1Nc2ccccc2NC(c2ccc3c(c2)OCO3)=C1N(Cc1ccc(F)cc1)C(=O)c1ccco1 | 1.41%
CC(=O)Nc1ccc(S(=O)(=O)Oc2ccc(/C=N/N=C3/NC(=O)C(CC(=O)O)S3)cc2)cc1 (centres undefined) | 0.03%
Cc1ccc(OCc2cc(C(=O)N(C)CCn3ccnc3C)no2)cc1C | 3.36%
CCCCC(=O)NNC(=S)NC(=O)C(c1ccccc1)c1ccccc1 | 86% (active)
O=C(NNC(=S)NCc1ccccc1)c1ccc(OC(F)F)cc1 | 15.8% (active)
COC(=O)c1cc(C(=O)OCC(=O)Nc2cc(C)on2)cc([N+](=O)[O-])c1 | 0.23%
CCCOCC(O)CC(CC)C(=O)NNC(=S)Nc1ccccc1 (centres undefined) | 0.03%
CCSC1=NCCN1S(=O)(=O)c1ccc(F)cc1 | 0.73%
Cc1ccc(C(=O)OCC(=O)N2CCCCCC2)cc1S(=O)(=O)N1CCOCC1 | 0.59%
CC1CCc2[nH]c3ccc(C(=O)N(C)CC(=O)Nc4cccc(F)c4)cc3c2C1 (centres undefined) | 2.26%
O=C(Nc1ccc(Cl)cc1)Nc1ccc(Oc2cccnc2)nc1 | 15.9% (active)
COc1ccc(/C(N)=N/OC(=O)CCCc2ccccc2)cc1 | -0.55%
CCc1nnc(NC(=O)CSc2nnnn2-c2cccc(C(C)=O)c2)s1 | -0.49%
COc1ccc(Cl)cc1NC(=O)CN(C)Cc1ccc(OC)c(OC)c1 | 6.25%
Nc1c(C(=O)c2cccs2)sc2nsc(SCCN3CCCCC3)c12 | 69.8% (active)
CCCCNC(=O)c1nc(C2CCN(S(=O)(=O)c3ccc(F)c(F)c3)CC2)oc1-c1cccc(C(F)(F)F)c1 | 2.76%
COc1cc(NC(=O)NCC2CCN(Cc3ccc(C)cc3)CC2)cc(OC)c1OC | 1.36%
Cc1c(Cl)c([N+](=O)[O-])nn1Cc1ccc(C(=O)N/N=C\c2cc(Cl)ccc2O)o1 | 19.9% (active)
